# In the supplement of paper PMC6555819:
# What was measured:
# Assay in all cases: PBM binding z-score (relative to random genomic background probes); higher = stronger binding; sequences stand for … in GC…GCGATTGACAGCGTAGAATGAAGG
# [1] = test system: FXR:RXRa (NR concentration 270 nM, RXRa partner concentration 90 nM)
# In short: (§1)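 Binding buffer was PBS pH 7.4 with 2% milk, 0.02% Triton X-100, 1 mM DTT, 0.2 mg/mL BSA and 0.4 mg/ml salmon testes DNA. In it, ligand-free nuclear receptor dimers were incubated 1 h on custom Agilent 4×180K protein-binding microarrays carrying double-stranded probes. Antibodies against each partner (one per run) detected binding, and z-scores were calculated against random background probes after regression normalization of scanned fluorescence.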
# [2] = test system: LXRa:RXRa (NR concentration 270 nM, RXRa partner concentration 90 nM)
# In short: as §1
# [3] = test system: LXRa homodimer (NR concentration 270 nM)
# In short: as §1
# [4] = test system: LXRb:RXRa (NR concentration 270 nM, RXRa partner concentration 90 nM)
# In short: as §1
# [5] = test system: LXRb homodimer (NR concentration 270 nM)
# In short: as §1
# [6] = test system: PPARa:RXRa (NR concentration 270 nM, RXRa partner concentration 90 nM)
# In short: as §1
# [7] = test system: PPARg:RXRa (NR concentration 180 nM, RXRa partner concentration 90 nM)
# In short: as §1
# [8] = test system: PPARg:RXRa 270nM:90nM, anti-RXR (NR concentration 270 nM, RXRa partner concentration 90 nM)
# In short: as §1
# [9] = test system: PPARg:RXRa 30nM:10nM, anti-RXR (NR concentration 30 nM, RXRa partner concentration 10 nM)
# In short: as §1
# [10] = test system: PPARg:RXRa 90nM:30nM, anti-RXR (NR concentration 90 nM, RXRa partner concentration 30 nM)
# In short: as §1
Sequence,PBM binding z-score [1],PBM binding z-score [2],PBM binding z-score [3],PBM binding z-score [4],PBM binding z-score [5],PBM binding z-score [6],PBM binding z-score [7],PBM binding z-score [8],PBM binding z-score [9],PBM binding z-score [10]
GCTCGGAGGACAAGCTCAGAGCTTTGTCCGTAGA,-0.583,-0.885,-0.935,-0.784,-0.639,-0.425,-1.69,-1.3,-1.5,-1.33
CCTACAGGGCCATCAGGTCATTGATATCAACGTT,1.88,1.31,0.875,1.51,-0.272,2,0.835,1.04,0.253,0.77
CCAGACAGGTTAGAAGGTAACTCAGCCTCGATTA,0.224,0.466,0.473,0.483,0.172,0.816,0.402,0.288,-0.236,0.116
CCAGACAGGTCAAAGGTAACTCAGTCTGGTACGC,6.4,4.97,0.903,4.17,0.453,5.83,7.89,7.43,6.13,8.02
CCTAGTTGGTCAAGGTCACAAACGCTATAGGTAC,3.97,3.32,1.64,3.45,0.933,3.93,3.16,3.43,1.09,2.53
ACAGACAGGTGATGAAGGTGACTCAGGCTATCAT,0.202,0.0616,-0.267,0.143,-0.348,0.764,0.82,0.457,-0.1,0.274
TAGCCTAGGTCATTCAGGGGCCAGTATTGAAAGC,4.17,3.5,0.907,3.03,0.763,3.43,1.63,2.22,0.291,1.32
TCTCGGAGGACCCGAAAGGTCAGAGCTCGACATC,2.35,2.99,1.17,2.77,-0.541,3.34,0.565,2.23,2.07,2.11
ATCGAAAGGTCGAGGGGAGTATAGAGAAAGGGAA,4.46,3.49,0.308,2.92,1.64,4.58,2.97,3.17,1.13,2.36
CGTCCAAGGTCAATGCTAGGTCAGTAAAAGCATT,6.68,5.2,2.38,4.32,0.868,5.23,4.37,4.46,1.9,3.08
CTCGAAAGGTCGGGCTCAGGTGAGTATACCAAAC,3.1,2.11,-0.238,1.9,0.116,3.25,0.671,1.88,-0.168,0.853
ATATGTAAGTTATCGGGTCATTCAGTTTGCGCAT,2.13,2.33,1.43,2.61,1.02,2.93,1.83,2.22,0.702,1.72
ACTCGGAGTACAAAGGTCAGAGCTACGCCAGTGA,4.23,4.12,1.57,3.56,0.437,5.17,8.46,7.54,7.42,8.33
CGTCCAAGGTCATAGGAGCTCAGTGAAGACAGAT,7.5,5.19,0.569,3.82,0.584,5.64,4.69,5.04,1.57,3.6
ACTAGCAGGCCAAGGGTCACTCAAGATTAGTCCG,2.48,2.76,0.0687,2.81,-0.402,4.43,7.75,7.53,7.41,8.63
CGTCCAAGGTCTTAGGAGGTCAGTGAAGACAGAT,1.69,3.12,0.984,2.03,-0.404,2.28,0.427,1.06,0.0477,0.43
ATATGTAGGTTATCGGGTCATGCAGTTTGCGCAT,2.87,3.08,1.26,2.54,0.785,4.99,7.53,6.31,4.45,6.01
TCATATAGGTAAATGCTAGATGAAAGTCCGATCT,0.267,0.34,-0.249,0.68,-0.163,1.06,1.06,1.99,3.6,2.79
TCGAGTAGGTTACCAATGGGGCATGCAGCTTTCT,-0.0297,0.818,-0.705,0.567,-0.608,1.07,0.261,1.08,0.922,1.1
TAGCCTAGGTCAGATCGGGCCAGTGTACGCTATA,1.85,0.96,-0.454,0.525,-0.897,1.49,0.36,0.761,-0.533,-0.134
ACTAGCAGGCCAAGTGTGGGTCACTCAAACAAAG,-0.167,0.206,-0.486,0.691,-0.959,2.19,0.66,1.38,-0.102,0.685
CCTCGGAGGACAGAAGGTCACAGCTGTCCGCTTT,2.65,3.33,0.899,2.27,-0.713,3.54,0.989,2.62,-0.00709,1.83
TCTAGTTGTTCACGGAGGTCACACACGACGGGTA,2.82,3.29,2.83,3.17,0.94,3.66,1.84,2.89,3.43,3.07
CAAACTAGGTCAAGGTCAAAGTTGGTTTGTGCCA,7,5.55,4.19,4.77,1.48,6.04,9.87,7.82,6.98,8.52

Sequence,PBM binding z-score [1],PBM binding z-score [2],PBM binding z-score [3],PBM binding z-score [4],PBM binding z-score [5],PBM binding z-score [6],PBM binding z-score [7],PBM binding z-score [8],PBM binding z-score [9],PBM binding z-score [10]
CCTAGTTGGGCAAGGTCACACACGCTATAGGTAC,3.55,3.21,1.32,3.28,0.0205,3.88,2.45,2.92,1.03,2.25
CAAACTAGGTCAAGGTCAAAGGCGGTTTGTGCCA,6.43,5.36,3.25,4.34,1.01,5.91,9.82,8.02,6.66,8.34
CCTCGGAGGACAACAGGAGGTCAGGGCTGCCAGA,1.17,1.84,1.45,1.14,-0.784,2.09,0.517,0.522,-0.226,0.18
TTACCAAGGTGAATGGTCGTTGATGCACGCCTTG,0.766,0.485,-0.417,0.403,-0.853,1.35,1.32,2.39,1.14,2.06
ACAGACAGGTGAGTGAAGATAACTCAGCTGGACG,-0.343,-0.53,-0.558,-0.776,-0.749,-0.453,0.887,-0.267,0.137,-0.0703
CGAACTAGGTCATCCAGGACAGTGGATACATTGA,4.72,2.32,0.245,1.99,0.307,4.9,7.83,5.84,4.33,5.96
TAGCCTAGGTCATGCGGGCCAGTAAAGTGTCGGC,3.65,3.17,-0.0418,1.66,-0.608,3.69,2.07,2.27,-0.0823,1.37
ACTCGAAGGACAAAGGTCAGAGCTACGCCAGTGA,4.03,3.98,1.41,3.57,0.35,4.95,6.73,6.23,5.02,6.39
TCTAGTTAGTCACGGAGGTCACACACGACGGGTA,3.07,3.04,2.41,3.3,0.442,3.76,2.22,3.13,3.48,3.22
TCTAGTTGGTCACGGATGTCACACACGACGGGTA,0.669,0.373,0.422,0.666,0.393,1.18,1.32,2.25,3.22,2.84
CCGACTGGGGCTTAAGGTTACCATAAGCCAGCCC,0.202,1.84,-0.512,0.703,-1.22,0.992,0.91,1.99,-0.108,1.29
CCTACTGGGCCAAGGTCATTGGTCAGTCAAAGCA,3.51,2.93,1.17,2.84,-0.423,4.01,4.31,4.6,1.68,3.55
TCTAGTTGGTCAAAGGTCACATACTCGAAATGCG,5.54,5.66,3.58,5.2,2.28,6.24,10.8,9.78,9.93,11.1
CGTTACGGGTCACGAGGTTATAGCACGACGAGCG,6.83,4.97,0.389,4.23,-0.0926,6.15,6.94,6.69,2.7,5.8
CCTTTCGGGTCAAGGTTATAGCACGGGTGGTACG,5.72,3.85,0.197,3.11,0.545,5.06,4,5.1,1.91,4.2
TCTAGTTGGTCACGGAGGTCACACTCGACGGGTA,3,3.28,2.58,3.06,0.84,3.75,2.84,3.93,3.54,3.5
CCGAGTAGGTTCTGGGGCATTCAGGCAACGGTGA,-0.196,-0.351,-0.153,-0.391,-0.906,0.158,-0.108,0.645,-0.76,0.156
CGGCAAAGTTCAACTAAGGTAACGTAAAGCACGC,7.42,5.93,2.94,3.99,1.22,5.03,4.7,5.19,1.6,3.81
GCTCGGACGACAAGGTCAGAGCTTTGTCCGTAGA,1.39,1.19,-0.78,0.912,-1.26,2,0.028,0.343,-0.807,-0.125
ATATGTAGGTTAAGGGTCAGTCAGGTTGGTTCGC,3.7,3.26,1.44,3.34,0.965,6.05,11,9.37,9.35,11.6
CAAACCAGGTCAAGGTCAAAGTCGGTTTGTGCCA,7.11,5.98,4.41,5.17,1.73,6.28,7.8,7.07,4.62,6.61
CTCTAAAGGTCGGTTGAGGTGAGTATACGGATAA,2.41,2.21,0.211,1.61,0.152,2.87,0.622,1.44,0.122,0.958
CGTCCAAGGTCAAGGTCGGTGAAAGAGACTCGAA,7.27,5.92,0.458,4.22,0.00899,5.85,5.34,5.83,2.16,4.39
ACCGAAAGGTCGTGAGGTGAGTATACAGAAAGGC,5.42,3.86,-0.204,3.02,0.134,5.29,3.99,4.37,1.42,2.8
